# PAX8 inh HTS: inhibitors of PAX8-driven TPO luciferase reporter, primary screen, RMG-I cells, single concentration; SteadyGlo, 24 h; inhibition, % at 12.6 µM; 360,000 compounds, 1.2% hits; AID 652154, 2013;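 active means mean replicate inhibition at least 60% with every replicate also reaching 60%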;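 further: luciferase light reporting Pax8 driven TPO promoter activity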
# TRPM1 prom inh: inhibitors of MITF-dependent TRPM1 promoter reporter, primary screen, cell-based, SK-MEL-5, single point, luciferase; SK-MEL-5 TRPM1 promoter luciferase, 24 h; inhibition, % at 12.5 µM; 330,000 compounds, 0.83% hits; AID 488899, 2010;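 active means mean inhibition across replicates of 60% or more, whatever share of single replicates reaches that level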
# EWS-Fli block: EWS/Fli-driven NR0B1 reporter inhibitors, primary screen, A673 cells, NR0B1 luciferase, luminescence, MLPCN library | viability-normalised | inhibition, % at 12.6 µM | 350,000 compounds, 0.67% hits | AID 651661, 2012;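 active means mean inhibition of at least 50% after viability correction, with every replicate also passing that limit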;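 further: firefly luciferase signal divided by Alamar Blue viability fluorescence both relative to DMSO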
# Peg3 promoter: Peg3 promoter-driven luciferase inhibitors, primary screen, cell-based, HeLa, luciferase luminescence; inhibition, % at 20 µM; 360,000 compounds, 1.7% hits; HeLa PEG-Prom luciferase reporter, overnight;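 active means inhibition of at least 50% at 20 µM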
# Shn3 inh set2: reduction of Shn3 3'UTR firefly luciferase signal, primary screen, Schnurri-3 inhibitor project, cell-based, Clone20 osteoblasts, set 2. Clone20 osteoblast Shn3 3'UTR firefly luciferase, 24 h. 360,000 compounds, 0.52% hits. inhibition, % at 12.5 µM;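 active means mean inhibition of at least 75% with every replicate also reaching 75%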
# ABHD5 PLIN5 PPI: ABHD5-PLIN5 interaction inhibitors, primary screen, cell lysate, split luciferase complementation, luminescence. Perilipin-5 (Homo sapiens) + 1-acylglycerol-3-phosphate O-acyltransferase ABHD5 (Homo …. Split G. princeps luciferase complementation, 4 h. inhibition, % at 4 µM. 360,000 compounds, 0.78% hits. AID 602281, 2012;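 active means inhibition above the mean inhibition across every tested compound plus 3 SD, cut at about 22% in these data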
# Target sequence (Q00G26 whole entry, looked up): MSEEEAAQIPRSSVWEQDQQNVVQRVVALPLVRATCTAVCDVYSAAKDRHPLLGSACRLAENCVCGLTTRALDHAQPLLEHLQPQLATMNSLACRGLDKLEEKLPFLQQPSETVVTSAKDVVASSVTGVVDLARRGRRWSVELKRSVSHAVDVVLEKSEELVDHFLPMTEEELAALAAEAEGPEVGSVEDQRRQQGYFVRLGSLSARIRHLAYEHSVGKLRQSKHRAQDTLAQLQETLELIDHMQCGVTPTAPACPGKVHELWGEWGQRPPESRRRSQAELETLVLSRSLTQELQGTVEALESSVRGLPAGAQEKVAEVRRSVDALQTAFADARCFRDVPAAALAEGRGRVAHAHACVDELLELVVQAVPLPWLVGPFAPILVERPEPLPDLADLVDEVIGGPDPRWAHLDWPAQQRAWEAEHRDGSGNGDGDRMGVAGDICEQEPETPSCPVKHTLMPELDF
# Target sequence (Q8WTS1 whole entry, looked up): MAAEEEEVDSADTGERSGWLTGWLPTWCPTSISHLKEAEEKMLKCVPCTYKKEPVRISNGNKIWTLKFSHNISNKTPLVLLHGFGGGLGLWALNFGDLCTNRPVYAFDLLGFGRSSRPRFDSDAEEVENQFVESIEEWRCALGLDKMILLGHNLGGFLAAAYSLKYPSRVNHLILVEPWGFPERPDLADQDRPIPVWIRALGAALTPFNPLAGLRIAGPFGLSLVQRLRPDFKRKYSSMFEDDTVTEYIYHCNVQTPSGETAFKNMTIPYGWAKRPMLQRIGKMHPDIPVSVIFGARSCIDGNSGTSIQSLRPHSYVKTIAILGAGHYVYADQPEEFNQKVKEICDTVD
# Hits are given with their value; . = inactive; / = no result given; ! = a repeat was not active. An excerpt weighted towards active compounds, which were near 3% of everything screened.
SMILES,PAX8 inh HTS,TRPM1 prom inh,EWS-Fli block,Peg3 promoter,Shn3 inh set2,ABHD5 PLIN5 PPI
CS(=O)(=O)Nc1ccc2c(c1)[C@H]1C[C@H](CC(=O)NCc3ccccn3)O[C@H](CO)[C@H]1O2,.,/,.,/,/,/
Cc1cc2ncn(/N=C/c3ccc([N+](=O)[O-])o3)c2cc1C,/,85,.,.,.,.
CC[C@]12c3[nH]c4ccccc4c3CCN1C(=O)C(CC(=O)NCc1cccc(C(F)(F)F)c1)C[C@@H]2C(=O)N1CCN(C(=O)C2CC2)CC1 (stereo not given in full),.,.,.,.,.,.
CC(C)NC(=O)NCC[C@H]1CC[C@@H](NS(=O)(=O)c2ccc(-c3ccccc3)cc2)[C@H](CO)O1,.,/,.,/,/,/
O=C(Nc1ccc(C(F)(F)F)cc1)N1C[C@@H]2N[C@H](C1)C2c1ccc(-c2cccc(F)c2)cc1 (stereo not given in full),88,/,.,/,/,/
COc1cc(Cl)c(C)cc1NC(=O)c1ccccc1NC(=O)CN1CCN(c2ccccn2)CC1,.,/,.,91,.,.
NC(c1csc(Nc2cc(Oc3ccccc3)ncn2)n1)C1CCCCC1 (stereo not given),.,/,.,99.2,.,.
CCCCC1(CO)C(=O)N(c2ccccc2)N(c2ccccc2)C1=O,.,.,.,.,/,.
CN(C)C(=O)CCc1ccc2c3c([nH]c2c1)[C@]1(CCC2CCCC2)[C@@H](C(=O)N2CCOCC2)C[C@H](CC(=O)NCc2cccc(C(F)(F)F)c2)C(=O)N1CC3,.,.,.,.,.,.
O=C(C[C@@H]1C[C@H]2c3cc(NC(=O)Nc4ccc(C(F)(F)F)cc4)ccc3O[C@H]2[C@H](CO)O1)NC1CCCCC1,67,/,.,/,/,/
COc1ccc(NC(=O)Nc2ccc3c(c2)C(=O)N([C@H](C)CO)C[C@H](C)[C@H](CN(C)Cc2ccccc2)OCCCC[C@@H](C)O3)cc1,.,/,.,/,/,/
CCc1ccc(-c2cn3nc(C)c(C)nc3n2)cc1,/,77,/,71,.,.
Cc1ccc(-c2ccc3c(c2)O[C@H](CN(C)C(=O)CN(C)C)[C@H](C)CN([C@@H](C)CO)S3(=O)=O)cc1,/,/,.,/,/,/
C[C@@H]1CCCCO[C@@H](CN(C)C(=O)CCC(F)(F)F)[C@@H](C)CN([C@@H](C)CO)C(=O)c2cc(NS(C)(=O)=O)ccc2O1,.,/,.,/,/,/
NC(=O)CSc1nc2scc(-c3ccco3)c2c(=O)n1-c1ccccc1,/,.,/,.,.,49
COc1ccc(CN(C)C[C@@H]2Oc3ccc(NC(=O)Nc4ccc(F)cc4)cc3C(=O)N([C@H](C)CO)C[C@H]2C)cc1,.,/,.,/,/,/
N#Cc1ccc(-c2ccc(C3[C@@H]4CN(C(=O)Nc5ccc(C(F)(F)F)cc5)C[C@H]3N4)cc2)cc1 (stereo not given in full),.,/,.,/,/,/
C[C@@H]1CN([C@@H](C)CO)C(=O)c2cc(NC(=O)Nc3ccc(C(F)(F)F)cc3)ccc2O[C@@H](C)CCCCO[C@@H]1CN(C)CC1CCCCC1,107.9,/,.,/,/,/
O=C(C[C@@H]1CC[C@H]2[C@@H](COC[C@H](O)CN2S(=O)(=O)c2ccccc2)O1)Nc1ccc(-c2ccccc2)cc1,.,/,.,/,/,/
CCOC(=O)c1cnc[nH]c1=O,.,.,.,.,.,22
CNC[C@H]1OCCCC[C@H](C)Oc2ccc(NC(=O)Nc3cccc4ccccc34)cc2C(=O)N([C@H](C)CO)C[C@@H]1C,.,/,.,/,/,/
COc1ccc(CN(C)C[C@@H]2OCCCC[C@@H](C)Oc3ccc(NC(=O)Nc4cccc5ccccc45)cc3C(=O)N([C@H](C)CO)C[C@H]2C)cc1,.,/,66.9,/,/,/
COc1ccc(S(=O)(=O)N[C@@H]2C=C[C@@H](CC(=O)N3CCC(Cc4ccccc4)CC3)O[C@H]2CO)cc1,.,/,.,/,/,/
COc1ccccc1-c1cc(C(F)(F)F)nc(S(=O)(=O)CCCC(=O)NC(C)C)n1,/,86,/,113,.,.
COc1ccc(CN(C)C[C@@H]2OCCCC[C@H](C)Oc3ccc(NC(=O)Nc4cccc5ccccc45)cc3C(=O)N([C@H](C)CO)C[C@H]2C)cc1,79.6,/,.,/,/,/
SMILES,PAX8 inh HTS,TRPM1 prom inh,EWS-Fli block,Peg3 promoter,Shn3 inh set2,ABHD5 PLIN5 PPI
NC(=O)NCC#Cc1ccc2c(c1)[C@]1(C(=O)N2)[C@H](C(=O)O)[C@H]2C(=O)O[C@H](c3ccccc3)[C@H](c3ccccc3)N2[C@@H]1c1ccccc1OCCO,/,/,.,/,/,/
N#Cc1ccc(-c2ccc(C3[C@H]4CNC[C@@H]3N4C(=O)NC3CCCCC3)cc2)cc1 (stereo not given in full),73,/,.,/,/,/
c1ccc2c(NCC3CCCO3)nc(N3CCCCC3)nc2c1 (stereo not given),63,.,.,.,.,.
CS(=O)(=O)N1CC(=O)N2[C@@H](CO)[C@H](c3ccc(C#CCC4CCCC4)cc3)[C@@H]2C1,.,/,.,/,/,/
Cc1ccc(S(=O)(=O)NCC[C@@H]2CC[C@@H](NC(=O)Nc3ccccc3F)[C@@H](CO)O2)cc1,.,/,.,/,/,/
Cc1[nH][nH]c(=O)c1C(c1c(C)[nH][nH]c1=O)c1cn(Cc2ccc(F)cc2)c2ccccc12,/,.,/,64,.,.
C[C@H]1CCCCO[C@H](CN(C)C(=O)Nc2ccc3c(c2)OCO3)[C@@H](C)CN([C@@H](C)CO)C(=O)c2cc(NS(=O)(=O)c3ccc(F)cc3)ccc2O1,.,/,.,/,/,/
CCOC(=O)c1c(NC(=O)c2nn(CC)cc2Br)sc(C)c1C,/,.,/,.,84,.
COc1ccc2c(c1)C(C)=CC(C)(C)N2S(=O)(=O)c1ccc(Br)cc1,88.4,.,.,.,.,.
Cc1ccn2cc(-c3ccc(Br)cc3)nc2c1,.,.,62,.,.,.
CC(C)=C1C2CCC1C1C(=O)N(NC(=O)COc3ccc(C(C)(C)C)cc3)C(=O)C21 (stereo not given),.,.,/,55,.,.
COc1ccccc1C1=NOC(COc2ccc3c(C)cc(=O)oc3c2)C1 (stereo not given),.,.,53.4,.,/,.
Oc1cccc(C=NNc2ccccn2)c1,.,.,.,.,.,.
Cc1ccc(S(=O)(=O)CCC(=O)OCC(=O)NC(=O)c2ccccc2)cc1,.,.,.,.,.,.
Cc1cc(O)c(C(C)C)cc1NC(=O)Nc1ccc([N+](=O)[O-])cc1,.,.,.,.,.,.
Cc1ccc(/C=C2/Sc3ccc(C(=O)NCCN4CCOCC4)cc3NC2=O)cc1,.,.,/,.,.,.
N#CC(Cc1ccccc1OC(F)F)c1nc2ccccc2[nH]1 (stereo not given),76,.,.,.,.,.
COc1cccc(CNc2nc(NCC3CC3)nc3ccsc23)c1OC,.,/,.,.,82,.
O=C(c1cn(Cc2ccccc2)nc1-c1ccccc1)N1CCN(c2ccccn2)CC1,.,.,53.9,.,.,.
Cn1c(=O)c2c(nc(NCc3ccc4c(c3)OCO4)n2Cc2ccc(F)cc2)n(C)c1=O,.,.,/,55.9,.,.
COc1cccc(C(=O)Nc2ccc3c(c2)C(=O)N(C)C[C@@H](OC)[C@@H](C)CN(CC2CC2)[C@@H](C)CO3)c1,.,/,.,/,/,/
O=C(C[C@H]1C=C[C@H](NC(=O)NC2CCCCC2)[C@H](CO)O1)NCc1ccc(F)cc1,.,/,.,/,/,/
CN(C)C(=O)C[C@H]1CC[C@H]2[C@@H](COc3ccc(NC(=O)C4CCCCC4)cc3C(=O)N2C)O1,.,/,.,/,/,/
COc1ccc(OC)c(CCNC(=O)Cn2nc(C)c3c(C)n(-c4ccc(C)cc4)nc3c2=O)c1,71,.,.,.,.,.
COc1cc(C#Cc2c(-c3cncn3C)n(C)c3ccc(-c4ccc(OC)nc4)cc23)cc(OC)c1,.,.,.,.,94,.
COc1ccc(Nc2ncc(C(=O)N3CCN(c4ccc(F)cc4)CC3)c3ccccc23)cc1,/,.,/,59,.,.

# Assay outcomes from PubChem BioAssay.
